# Compound activity from PubChem BioAssay.
# DT40 TDP1 no CPT – qHTS for Inhibitors of human tyrosyl-DNA phosphodiesterase 1 (TDP1): qHTS in cells in absence of CPT | DT40 Tdp1-/- hTDP1 cells, no CPT, ATP luminescence, 48 h | AID 686978, 2013 | Potency, µM (top dose mostly 46.2 µM), for inactives: top-dose activity change, negative = growth inhibition, hits mostly inhibitors | 420,000 compounds, 15% hits; also: potency is read from the fitted curve at half-maximal effect; % is scaled to controls: 0 for no effect and ±100 for the full control effect; nearly all actives have a fitted effect of over 55% in size
#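 Cells were dispensed at 400 per well, compounds added by pin tool, plates incubated ≥48 hr at 37 °C, then CellTiter-Glo added for 30 min at room temperature before luminescence reading. Line: DT40 Tdp1-/- complemented with hTDP1; camptothecin omitted.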
# DT40 TDP1 CPT – qHTS for Inhibitors of human tyrosyl-DNA phosphodiesterase 1 (TDP1): qHTS in cells in presence of CPT | chicken DT40 Tdp1-/-;hTDP1 cells + 20 nM CPT, ATP luminescence, 48 h | AID 686979, 2013 | 420,000 compounds, 12% hits | Potency, µM (series often up to 46.2 µM), for inactives: at the highest dose activity change, negative = growth inhibition, usual class: inhibitors; also: potency is read from the fitted curve at half-maximal effect; % is scaled to controls: 0 for no effect and ±100 for the full control effect; nearly all actives have a fitted effect of over 55% in size
#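 Cell growth measured by CellTiter-Glo luminescence after a minimum 48 h, 37 C compound exposure with 20 nM CPT in Tdp1-knockout DT40 cells stably expressing hTDP1, seeded 400/well; qHTS titration format.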
# DRD3 antagonist – qHTS of D3 Dopamine Receptor Antagonist: qHTS. D(3) dopamine receptor (Homo sapiens), P35462. AID 652054, 2013. max response, negative = inhibition, %. 360,000 compounds, 2.5% hits. D3R cells, DiscoveRx beta-arrestin luminescence, antagonist mode; stronger effect = lower value; in the data active = max response below about -50%; inconclusive = no clear call, values can overlap the other calls; also: % is scaled to controls: 0 for no effect and ±100 for the full control effect
# Target sequence (P35462 whole entry, looked up): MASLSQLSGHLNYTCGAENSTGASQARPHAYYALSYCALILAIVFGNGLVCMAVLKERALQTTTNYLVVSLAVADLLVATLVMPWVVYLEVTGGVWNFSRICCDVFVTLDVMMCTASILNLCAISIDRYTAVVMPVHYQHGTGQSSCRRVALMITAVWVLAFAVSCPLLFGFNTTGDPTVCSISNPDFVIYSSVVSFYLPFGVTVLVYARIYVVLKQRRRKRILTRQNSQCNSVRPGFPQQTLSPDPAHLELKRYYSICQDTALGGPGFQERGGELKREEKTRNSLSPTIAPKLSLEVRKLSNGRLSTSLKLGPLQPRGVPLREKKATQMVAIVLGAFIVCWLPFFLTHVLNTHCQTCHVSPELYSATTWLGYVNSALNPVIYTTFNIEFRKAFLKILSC
#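 Cells plated overnight at 1500 cells/well, then exposed to library compounds with dopamine controls for 90 minutes at 37 degrees C. DiscoveRx reagent added for 30–60 minutes at room temperature; luminescence read, quantitative HTS format.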
# IL-1B inflam inh – qHTS for Inhibitors of Inflammasome Signaling: IL-1-beta AlphaLISA Primary Screen. THP-1 LPS/ATP IL-1B secretion, AlphaLISA, 16 h; stronger effect = lower value. activity change, % at 57.5 µM. 360,000 compounds, 4.7% hits; in the data active = activity change below about -50%; inconclusive = mostly about -30% to -49%; also: % is scaled to controls: 0 for no effect and ±100 for the full control effect
#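 Secreted IL-1B measured by AlphaLISA bead assay after 16 h compound exposure of THP-1 cells; compounds (final up to 57.5 uM) added 1 h before LPS (250 ng/mL) and ATP (1.25 mM) stimulation; lower signal means less secretion.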
# D3 ag – qHTS of D3 Dopamine Receptor Agonist: qHTS. 410,000 compounds, 0.58% hits. D(3) dopamine receptor (Homo sapiens), P35462. AID 652048, 2013. max activation, %. D3R DiscoveRx beta-arrestin cells, luminescence, 90 min; in the data active = max activation above about 30%; also: 0% is about no effect
#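 Agonist-mode cell screen: cells plated at 1500/well and incubated overnight at 37 °C, then exposed to library compounds for 90 min at 37 °C. Detection reagent was added for 30–60 min at room temperature, and luminescence was read.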
# ClpP mod – qHTS Assay for Activators of ClpP. ATP-dependent Clp protease proteolytic subunit (Bacillus subtilis (strain 168)), P80244. Potency, µM (doses to about 57.5 µM), for inactives: at the highest dose activity change, negative = active. purified B. subtilis ClpP, FRET peptide cleavage, 20 min. 340,000 compounds, 1.9% hits. AID 651965, 2013; active = well fitted falling curve with a large enough effect; inconclusive = small, poorly fitted or top-dose-only effect; inactive = no such curve, though single readings can be large or run the other way; also: potency is read from the fitted curve at half-maximal effect; the source files actives as falling curves though it sought activators and does not explain the sign; nearly all actives have a fitted effect of over 65% in size
# Target sequence (P80244 whole entry, looked up): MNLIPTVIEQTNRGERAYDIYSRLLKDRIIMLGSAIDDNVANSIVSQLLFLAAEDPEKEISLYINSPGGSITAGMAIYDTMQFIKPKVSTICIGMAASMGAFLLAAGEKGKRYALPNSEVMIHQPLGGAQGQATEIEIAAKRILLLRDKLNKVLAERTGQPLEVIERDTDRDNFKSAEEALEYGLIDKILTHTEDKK
#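 Buffer: 100 mM Tris/HCl pH8, 100 mM KCl, 0.05% low protease BSA, 2.5% glycerol, 0.01% Tween-20. ClpP 10 microg/mL final; 20 min RT; delta FRET normalized to ADEP and DMSO controls.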
# * marks the source's active call; other numbers are inactive results; ? = inconclusive; . = no result given; [ ] = dose if it differs, or a comment. A selection: hits, their analogues and other compounds. The true share with any hit is near 21%. Unless noted, calls follow the shape of the dose curve; as a rule, active = well fitted inhibition curve with a large enough effect; inconclusive = small, poorly fitted or top-dose-only effect; inactive = flat fitted curve, though single readings scatter.
SMILES,DT40 TDP1 no CPT,DT40 TDP1 CPT,DRD3 antagonist,IL-1B inflam inh,D3 ag,ClpP mod
CC1=CC(C)(C)Nc2ccc(OC(=O)CN3C(=O)CCC3=O)cc21,2.82µM*,2.91µM*,?,-100.6*,-10.9,?
COCc1ccc(C(=O)N2CCOc3ccc(CN4CCN(c5ccc(F)cc5)CC4)cc3C2)o1,20.6µM*,20.6µM*,.,.,.,.
CCc1cccc2c(C(=O)COC(=O)c3nccnc3N)c[nH]c12,?,-11.1%,-19.5,-4.7,-4.4,28.2µM*
CN(C)S(=O)(=O)c1ccc(C(=O)Nc2nc(-c3cccs3)cs2)cc1,?,20.6µM*,20.5,-2.6,0.1,113.4%
O=C(Nc1ccc2oc(-c3ccc(Br)cc3)nc2c1)c1cc2ccccc2o1,10.3µM*,?,.,.,10.4,-1.7%
COc1ccc(-c2nc(S(=O)(=O)c3ccccc3)c(N3CCC(C)CC3)o2)cc1,11.6µM*,20.6µM*,.,.,-20.7,-10.4%
CCN(CC)S(=O)(=O)c1cccc(-c2nnc(SC(C)C#N)n2Cc2ccccc2)c1 (stereo unspecified),18.4µM*,14.6µM*,8.6,-18.9,-6.1,0.2%
CC(CCc1ccccc1)NC(=O)CCCn1ncn2c(cc3occc32)c1=O (stereo unspecified),-9.9%,-1.2%,6.4,-5.3,4.4,-5.4%
O=C(Nc1ccc2oc(-c3cccnc3)nc2c1)c1cc2ccccc2o1,-27.9%,?,48.0,-8.2,5.5,-2.1%
CC(C)CCn1nc(C(=O)Nc2nc3c(s2)CCCC3)c2ccccc2c1=O,18.4µM*,25.9µM*,-2.4,.,-9.6,.
Cc1ccc(C(=O)Nc2ccc3c(c2)OCO3)cc1,-29.4%,?,1.8,-18.8,-1.9,-2.3%
CCCOC(=O)c1cccc(NC(=O)C(C)(C)C)c1,?,?,4.4,0.0,0.6,-1.2%
CC(C)c1ccc(NC(=O)c2cc(S(=O)(=O)NCCC3=CCCCC3)ccc2F)cc1,18.4µM*,18.4µM*,.,.,7.2,-6.5%
Cn1c(SCc2ccccc2)nnc1-c1c[nH]c2ccccc12,?,?,-8.9,-16.6,-0.4,0.4%
COc1cc(C(=O)NCC(c2ccc(F)cc2)N2CCOCC2)ccc1OCc1ccccc1Cl (stereo unspecified),?,?,13.7,-59.9*,-5.9,1.8%
Clc1ccc(-c2csc(Nc3cccnc3)n2)cc1,-22.1%,-2.5%,0.5,-79.6*,0.8,.
Oc1ccccc1C=Nc1ccccc1-c1nc2ccccc2[nH]1,16.4µM*,?,14.9,-3.1,-2.8,28.2µM*
COC(=O)/C(=C\c1ccc(O)cc1)c1nc2ccccc2[nH]1,?,?,2.6,-5.7,-5.4,5.7%
O=C(NCCCn1ccnc1)c1cc(-c2cccnc2)nc2ccc(Br)cc12,-9.3%,17.8%,-12.4,-11.3,-7.9,-6.3%
CCOC(=O)[C@]12CCCC=C1N(CCc1ccc(OC)c(OC)c1)C(=O)[C@H](CC(=O)NCC13CC4CC(CC(C4)C1)C3)C2,16.4µM*,14.6µM*,-4.9,-20.3,-14.8,3.9%
CCc1ccc(Nc2n[n+](-c3ccccc3)c(-c3ccc(C(=O)O)cc3)s2)cc1,-18.1%,-29.0%,5.7,0.0,3.5,-3.0%
C=CCOc1c(Br)cc(CNc2ccc(NC(=O)CCC)cc2)cc1OCC,16.4µM*,?,24.2,0.0,0.8,7.9%
COCCNC(=O)C(c1ccc(Cl)cc1)N(CCOC)C(=O)CCC(=O)Nc1ccccn1 (stereo unspecified),-4.2%,-22.6%,24.5,2.3,22.4,.
O=C(N/C(=C/c1cccc(Br)c1)c1nc(=S)[nH][nH]1)c1ccccc1,?,?,-9.0,-100.5*,7.5,-0.6%
CS(=O)(=O)N(CC(=O)Nc1ccc(S(=O)(=O)N2CCCC2)cc1)c1cccc(F)c1,?,?,-8.0,-7.1,-2.1,-1.9%
SMILES,DT40 TDP1 no CPT,DT40 TDP1 CPT,DRD3 antagonist,IL-1B inflam inh,D3 ag,ClpP mod
COc1ccc(NC(=O)c2c(-c3ccc(C)cc3)nnc3ccccc23)cc1OC,-20.2%,-14.6%,.,.,-3.2,0.9%
Cc1cccc(OCC(=O)Nc2ccc(Cl)c(-c3nc4ccccc4[nH]3)c2)c1,?,?,.,.,7.6,?
CCC(=O)c1ccc(OCC(O)CN2CCN(C(c3ccccc3)c3ccccc3)CC2)cc1 (stereo unspecified),?,?,-88.2*,?,-62.0,-0.9%
Cn1c(=O)c2cc(NC(=S)NCc3ccccc3F)ccc2n1Cc1ccccc1,14.6µM*,16.4µM*,-13.7,-14.4,-11.1,4.9%
O=C(c1ccc(S(=O)(=O)N2CCOCC2)cc1)N(c1ccccn1)C1CCCCC1,?,?,-10.9,10.4,14.2,.
COCCC(=O)N1CCC(Oc2ccc(C(=O)N3CCCCCCC3)cc2)CC1,?,?,-4.8,44.2,4.2,-1.9%
Cc1cc(C)c(OCCCNC2CCCC2)c(Br)c1,7.31µM*,13µM*,-53.1*,-54.7*,-17.6,1.8%
Cc1ccc(C(=O)N2CC(=O)Nc3ccc(F)cc3C2c2ccccc2)cc1 (stereo unspecified),-24.7%,1.2%,6.0,-2.9,-9.4,-1.5%
COc1ccc(S(=O)(=O)Nc2ccccc2C(=O)Nc2nc(-c3ccc(F)cc3)cs2)cc1OC,16.4µM*,?,21.4,?,7.5,15.8µM*
Cn1c(C(=O)N2CCC(C(=O)N3CCOCC3)CC2)cc2sccc21,-5.0%,-6.5%,-17.3,13.5,-10.8,0.6%
COc1ccc(CCNC(=O)CSc2nnc3ccc(-c4cccnc4)nn23)cc1,11.6%,-7.1%,0.6,?,0.5,-2.0%
COc1ccc(-c2nc3c(C)cc(Br)cn3c2Cc2ccc(C)cc2)cc1OC,?,?,64.3,0.0,26.5,-4.1%
